The values that follow come from PubChem BioAssay (EPA / NIEHS).

Inconclusive results are not listed. Activity calls are given as the source filed them. Rule for the calls, unless noted: active = hit-call score of the fitted dose curve at least 0.9, where 1 is the maximum; inconclusive = response in the unintended direction; inactive = score below 0.9.

Broadly, the AC50 is the midpoint of the concentration-response curve, whichever way the signal moves.

Assay [1] addresses Bile acid receptor (Homo sapiens) (UniProt Q96RI1). As to the kind of experiment: ATG_FXR_TRANS: Attagene TRANS-FACTORIAL HepG2 Assay for Farnesoid X Receptor (FXR) (AID 2282979).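 Note: hits raise reporter mRNA above DMSO so AC50 marks FXR activation.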 The conditions noted are these: HepG2 Attagene TRANS FXR-GAL4 reporter transcription. The method, boiled down:
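After 24 h chemical treatment of transfected HepG2 cells, GAL4-UAS reporter transcripts driven by an exogenous FXR-GAL4 fusion were measured by RT-PCR and capillary electrophoresis. Increases over DMSO were fitted.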

The target of assay [2] is human Thyroid Receptor alpha (THRa1), THRA (gene 7067) (UniProt P10827). As to the kind of experiment: ATG_THRa1_TRANS: Attagene TRANS-FACTORIAL HepG2 Assay for human Thyroid Receptor alpha (THRa1) (AID 2283014). The method, boiled down:
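Measured here is mRNA from a GAL4-UAS reporter in transfected HepG2 cells carrying a Gal4-fused receptor, 24 h post-dose. DMSO served as negative control and baseline.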

The nature of assay [3]: ATG_ERE_CIS: Attagene CIS-FACTORIAL HepG2 Assay for Estrogen Response Element (ERE) (AID 2282940; active = hit-call score of the fitted dose curve at least 0.9, where 1 is the maximum; inactive = score below 0.9). The conditions noted are these: HepG2 ERE cis-reporter, Attagene RNA transcript; actives raise or lower the signal. The method, boiled down:
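Cells used were human hepatoma HepG2, transfected with multiple reporter transcription units under cis-regulatory promoters. Reporter mRNA, read 24 h post-dosing via fluorescent RT-PCR products on capillary electrophoresis, was fitted bidirectionally relative to DMSO.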

The target of assay [4] is Oxysterols receptor LXR-beta (Homo sapiens) (UniProt P55055). As to the kind of experiment: ATG_LXRb_TRANS: Attagene TRANS-FACTORIAL HepG2 Assay for human Liver X Receptor beta (LXRb) (AID 2282981). The conditions noted are these: HepG2 Attagene TRANS GAL4-LXRb reporter, mRNA. In outline:
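Readout: fluorescent reporter mRNA fragments resolved by capillary electrophoresis after RT-PCR. System: transiently transfected human HepG2, exogenous LXRb-Gal4 chimera driving GAL4-UAS reporter, 24 h dosing. Activity fitted upward against DMSO baseline.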

Assay [5] can be described thus: BSK_3C_TissueFactor: BioMAP Diversity Plus: 3C Assay for Tissue Factor Biomarker Activity (AID 2282997; active = hit-call score of the fitted dose curve at least 0.9, where 1 is the maximum; inactive = score below 0.9). The following applies: BioMAP 3C HUVEC, tissue factor biomarker readout; actives raise or lower the signal. The method, boiled down: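 In this endothelial system, HUVEC are treated for 24 h and Tissue Factor is assessed by ELISA, normalised to DMSO.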
The nature of assay [6]: BSK_3C_uPAR: BioMAP Diversity Plus: 3C Assay for Urokinase-type plasminogen activator receptor (uPAR) Biomarker Activity (AID 2282998; active = hit-call score of the fitted dose curve at least 0.9, where 1 is the maximum; inactive = score below 0.9). The following applies: BioMAP 3C HUVEC, uPAR biomarker ELISA; actives raise or lower the signal. In outline: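 Dose primary human umbilical vein endothelial cells, incubate 24 h, measure cell-surface uPAR by ELISA, then fit the signal in both directions against the DMSO negative control.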

Assay [7] can be described thus: BSK_4H_Eotaxin3: BioMAP Diversity Plus: 4H Assay for Eotaxin 3 Biomarker Activity (AID 2283000; active = hit-call score of the fitted dose curve at least 0.9, where 1 is the maximum; inactive = score below 0.9;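 for outcome: CCL26 protein level quantified by ELISA in parallel with SRB cytotoxicity check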). The following applies: primary human endothelial cells (HUVEC); actives raise or lower the signal. In outline: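 ELISA quantitation of CCL26 (Eotaxin-3) protein from chemically dosed human vascular endothelial cells at 24 h; increases and decreases both scored relative to DMSO-treated baseline.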

Read-out in assay [8]: Interleukin-1 alpha (IL1a), IL1A (gene 3552)
As to the kind of experiment: BSK_BE3C_IL1a: BioMAP Diversity Plus: BE3C Assay for Interleukin-1 alpha (IL1a) Biomarker Activity (AID 2283016; active = hit-call score of the fitted dose curve at least 0.9, where 1 is the maximum; inactive = score below 0.9). The following applies: primary human bronchial epithelial cells; actives raise or lower the signal. The method, boiled down: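 ELISA read-out of IL-1a from human lung bronchial epithelial primary cells, 24 h post-dose. Gain or loss of signal fitted relative to DMSO negative control.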

Read-out in assay [9]: Monocyte Chemoattractant Protein-1 (MCP1), CCL2 (gene 6347)
As to the kind of experiment: BSK_3C_MCP1: BioMAP Diversity Plus: 3C Assay for Monocyte Chemoattractant Protein-1 (MCP1) Biomarker Activity (AID 2283017; active = hit-call score of the fitted dose curve at least 0.9, where 1 is the maximum; inactive = score below 0.9). The following applies: primary human endothelial cells (HUVEC); actives raise or lower the signal. The method, boiled down:
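Using human vascular primary endothelium, researchers measured MCP-1 by ELISA 24 h after treatment, with DMSO serving as negative control for bidirectional fitting.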

Read-out in assay [10]: Interleukin-8 (IL8), CXCL8 (gene 3576)
In words: BSK_3C_IL8: BioMAP Diversity Plus: 3C Assay for Interleukin-8 (IL8) Biomarker Activity (AID 2283020; active = hit-call score of the fitted dose curve at least 0.9, where 1 is the maximum; inactive = score below 0.9). The conditions noted are these: primary human endothelial cells (HUVEC); actives raise or lower the signal. The method, boiled down: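 HUVEC, 3C stimulation; 24 h compound exposure; IL-8 read by ELISA; gain or loss of signal fitted relative to DMSO control.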

Read-out in assay [11]: Monokine induced gamma interferon (MIG), CXCL9 (gene 4283)
As to the kind of experiment: BSK_3C_MIG: BioMAP Diversity Plus: 3C Assay for Monokine induced gamma interferon (MIG) Biomarker Activity (AID 2283021; active = hit-call score of the fitted dose curve at least 0.9, where 1 is the maximum; inactive = score below 0.9;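 for AC50: MIG protein level measured by immunoassay in the treated endothelial cultures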). The conditions noted are these: primary human endothelial cells (HUVEC); actives raise or lower the signal. The method, boiled down: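 HUVEC, 3C system; 24 h chemical exposure; MIG by ELISA; bidirectional fit vs DMSO baseline.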

Assay [12] deals with Estrogen receptor beta (Homo sapiens) (UniProt Q92731). In words: OT_ER_ERbERb_0480: Odyssey Thera (OT) 8-hour HEK293T Protein-Complementation Assay for Estrogen Receptor-beta/-beta Homodimer (AID 2283357).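 Note: active means signal gain over DMSO baseline.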 The method, boiled down: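 Homodimerization of ER-beta LBD measured by protein-fragment complementation in HEK293T; 8 h dosing; fixed, Draq5 counterstain; fluorescence intensity gain over DMSO baseline, positive fitting direction; laser scanning cytometry.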
Estrogen receptor beta (Homo sapiens), sequence (Q92731 whole entry, looked up, the tested form may be a part): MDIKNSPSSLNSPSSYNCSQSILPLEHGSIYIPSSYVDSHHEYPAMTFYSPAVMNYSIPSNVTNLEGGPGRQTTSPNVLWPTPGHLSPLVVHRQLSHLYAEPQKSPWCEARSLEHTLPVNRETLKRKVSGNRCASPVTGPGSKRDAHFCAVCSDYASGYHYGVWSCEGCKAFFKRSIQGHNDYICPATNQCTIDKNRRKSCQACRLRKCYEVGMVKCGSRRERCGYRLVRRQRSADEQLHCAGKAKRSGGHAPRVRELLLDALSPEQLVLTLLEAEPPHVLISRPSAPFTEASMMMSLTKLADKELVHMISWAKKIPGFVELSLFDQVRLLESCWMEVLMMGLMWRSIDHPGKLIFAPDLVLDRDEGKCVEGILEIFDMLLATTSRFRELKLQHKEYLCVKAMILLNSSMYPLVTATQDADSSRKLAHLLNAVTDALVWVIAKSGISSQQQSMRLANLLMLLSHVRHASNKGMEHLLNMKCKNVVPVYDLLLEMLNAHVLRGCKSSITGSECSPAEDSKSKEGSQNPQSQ

For assay [13] the target is unchanged. As to the kind of experiment: OT_ER_ERbERb_1440: Odyssey Thera (OT) 24-hour HEK293T Protein-Complementation Assay for Estrogen Receptor-beta/-beta Homodimer (AID 2283380).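 Note: scored as signal increase over DMSO baseline for both agonists and antagonists.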 The method, boiled down:
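HEK293T cells stably expressing ER beta LBD (aa 310-547) homodimer fragment-complementation reporter, dosed 24 h. Cells formaldehyde-fixed, Draq5-stained; gain in nuclear (agonist) or nuclear plus cytoplasmic (antagonist) fluorescence versus DMSO read by laser scanning cytometry.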

For assay [14], the target named is Retinoic acid receptor RXR-alpha (Homo sapiens) (UniProt P19793). As to the kind of experiment: OT_NURR1_NURR1RXRa_0480: Odyssey Thera (OT) 8-hour HEK293T Protein Complementation Assay for Nurr1/retinoid X receptor (RXR) (AID 2283385). In outline:
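Read-out: fluorescence from protein-fragment complementation between Nurr1 and RXRα in human HEK293T cells, 8 h after dosing. DMSO served as negative control; increased signal counted as activity.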

The target is the same in assay [15]. As to the kind of experiment: OT_NURR1_NURR1RXRa_1440: Odyssey Thera (OT) 24-hour HEK293T Protein Complementation Assay for Nurr1/retinoid X receptor (RXR) (AID 2283386). In outline:
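Fluorescence PCA read-out; HEK293T; 24 h post-dose; bait/prey fused to reporter fragments; gain-of-signal fit vs DMSO negative control.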

Assay [16] addresses Peroxisome proliferator-activated receptor gamma (Homo sapiens) (UniProt P37231). As to the kind of experiment: OT_PPARg_PPARgSRC1_0480: Odyssey Thera (OT) 8-hour Protein-Complementation Assay for Peroxisome Proliferator-activated Receptor Gamma / SRC-1 Co-activator (AID 2283387).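 Note: nuclear to cytoplasmic split Venus YFP fluorescence ratio reporting PPARg SRC-1 interaction.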 In outline:
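HEK293T transiently transfected with PPARg and SRC-1 fused to Venus YFP fragments, compounds 8 h at 37C. Fixed, Draq5-stained cells imaged; nuclear/cytoplasmic 488 nm fluorescence ratio over at least 350 cells per image; gain fitted versus DMSO.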

The target is the same in assay [17]. In words: OT_PPARg_PPARgSRC1_1440: Odyssey Thera (OT) 24-hour Protein-Complementation Assay for Peroxisome Proliferator-activated Receptor Gamma/ SRC-1 Co-activator (AID 2283388). In outline: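 Cells carrying the PPARg/SRC-1 fragment-complementation reporter receive compound for 24 hours, are fixed and counterstained with Draq5, then imaged. Increased nuclear relative to cytoplasmic YFP fluorescence above DMSO baseline indicates binding activity.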

The nature of assay [18]: ACEA_AR_agonist_AUC_viability: ACEA Biosciences xCELLigence Real-Time Cell Analysis on Androgen Receptor Agonism for Viability (AID 2283775). In outline: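 Viability endpoint from xCELLigence impedance in 22Rv1 prostate cells at 80 h. Eight-point series, 100 uM maximum final.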
A short description of assay [19]: ACEA_AR_antagonist_AUC_viability: ACEA Biosciences xCELLigence Real-Time Cell Analysis on Androgen Receptor Antagonism for Viability (AID 2283776).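 Note: area under impedance growth curve at 80 h after dosing as viability; hits lower the growth signal relative to DMSO meaning cytotoxicity.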 In outline:
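22Rv1 human prostate cancer cells were seeded on electrode plates, monitored overnight, then exposed to eight 1:4 dilutions from 100 uM final. Impedance-based growth kinetics at 80 h gave an AUC viability endpoint normalized to DMSO.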

The nature of assay [20]: ATG_GAL4_TRANS: Attagene TRANS-FACTORIAL HepG2 Assay for GAL4 (Internal Marker) (AID 2282976). The following applies: HepG2 Attagene TRANS GAL4 internal marker reporter. In outline: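 Liver HepG2 line bearing multiplexed GAL4-UAS reporter constructs; 24 h chemical treatment. Transcripts were quantified as fluorescent fragments on capillary electrophoresis after RT-PCR and HpaI cut, with activity fitted upward from DMSO.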

Bile acid receptor (Homo sapiens), sequence (Q96RI1 whole entry, looked up, the tested form may be a part): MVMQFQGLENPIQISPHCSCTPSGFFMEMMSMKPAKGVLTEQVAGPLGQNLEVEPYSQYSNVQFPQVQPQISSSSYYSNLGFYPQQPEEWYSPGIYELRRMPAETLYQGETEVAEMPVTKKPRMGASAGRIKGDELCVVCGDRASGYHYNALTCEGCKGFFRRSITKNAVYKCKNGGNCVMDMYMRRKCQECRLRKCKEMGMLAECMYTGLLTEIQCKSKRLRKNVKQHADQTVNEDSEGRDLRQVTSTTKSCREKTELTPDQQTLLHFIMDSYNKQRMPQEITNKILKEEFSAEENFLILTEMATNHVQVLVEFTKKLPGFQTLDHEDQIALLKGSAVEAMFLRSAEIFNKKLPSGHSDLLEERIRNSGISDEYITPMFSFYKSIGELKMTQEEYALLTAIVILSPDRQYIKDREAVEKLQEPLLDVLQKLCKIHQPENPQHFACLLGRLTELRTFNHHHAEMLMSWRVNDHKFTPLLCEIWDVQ
Oxysterols receptor LXR-beta (Homo sapiens), sequence (P55055 whole entry, looked up, the tested form may be a part): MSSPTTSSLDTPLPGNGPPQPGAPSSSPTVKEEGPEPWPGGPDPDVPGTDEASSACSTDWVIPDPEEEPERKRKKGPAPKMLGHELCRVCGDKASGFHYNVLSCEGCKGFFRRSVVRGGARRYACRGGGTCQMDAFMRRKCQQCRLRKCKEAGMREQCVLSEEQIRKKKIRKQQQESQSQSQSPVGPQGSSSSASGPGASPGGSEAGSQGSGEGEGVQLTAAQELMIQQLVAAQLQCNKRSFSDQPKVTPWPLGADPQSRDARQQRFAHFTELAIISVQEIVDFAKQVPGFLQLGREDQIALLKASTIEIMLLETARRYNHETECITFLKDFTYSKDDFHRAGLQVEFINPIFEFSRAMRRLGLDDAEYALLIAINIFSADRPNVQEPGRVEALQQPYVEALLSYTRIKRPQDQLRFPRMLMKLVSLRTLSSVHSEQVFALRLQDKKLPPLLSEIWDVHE
Retinoic acid receptor RXR-alpha (Homo sapiens), sequence (P19793 whole entry, looked up, the tested form may be a part): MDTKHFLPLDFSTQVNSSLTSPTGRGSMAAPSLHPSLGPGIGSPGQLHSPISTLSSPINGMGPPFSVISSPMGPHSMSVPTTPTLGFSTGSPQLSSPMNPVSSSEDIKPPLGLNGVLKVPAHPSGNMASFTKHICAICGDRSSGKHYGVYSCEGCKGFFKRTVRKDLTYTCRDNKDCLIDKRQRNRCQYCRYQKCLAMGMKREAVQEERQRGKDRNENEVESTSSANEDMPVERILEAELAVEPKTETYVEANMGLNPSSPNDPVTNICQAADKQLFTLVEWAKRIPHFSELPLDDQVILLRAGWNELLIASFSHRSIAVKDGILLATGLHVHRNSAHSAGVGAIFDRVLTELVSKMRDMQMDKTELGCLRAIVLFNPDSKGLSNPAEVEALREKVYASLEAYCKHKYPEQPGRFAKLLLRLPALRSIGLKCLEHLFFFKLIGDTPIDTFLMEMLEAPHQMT
Peroxisome proliferator-activated receptor gamma (Homo sapiens), sequence (P37231 whole entry, looked up, the tested form may be a part): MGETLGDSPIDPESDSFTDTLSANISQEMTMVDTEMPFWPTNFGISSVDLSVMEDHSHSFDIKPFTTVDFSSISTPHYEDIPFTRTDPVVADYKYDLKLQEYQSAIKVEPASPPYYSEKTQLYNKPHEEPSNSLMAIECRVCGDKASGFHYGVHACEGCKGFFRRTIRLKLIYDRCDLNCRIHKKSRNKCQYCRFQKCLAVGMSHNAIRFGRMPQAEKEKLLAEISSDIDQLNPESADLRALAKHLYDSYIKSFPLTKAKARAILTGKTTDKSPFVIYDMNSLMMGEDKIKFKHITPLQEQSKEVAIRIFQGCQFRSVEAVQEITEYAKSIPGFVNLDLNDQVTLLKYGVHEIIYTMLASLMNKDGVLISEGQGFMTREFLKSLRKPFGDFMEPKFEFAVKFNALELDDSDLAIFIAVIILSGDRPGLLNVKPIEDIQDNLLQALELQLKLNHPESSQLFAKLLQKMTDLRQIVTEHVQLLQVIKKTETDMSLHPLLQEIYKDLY
human Thyroid Receptor alpha (THRa1), THRA (gene 7067), sequence (P10827 whole entry, looked up, the tested form may be a part): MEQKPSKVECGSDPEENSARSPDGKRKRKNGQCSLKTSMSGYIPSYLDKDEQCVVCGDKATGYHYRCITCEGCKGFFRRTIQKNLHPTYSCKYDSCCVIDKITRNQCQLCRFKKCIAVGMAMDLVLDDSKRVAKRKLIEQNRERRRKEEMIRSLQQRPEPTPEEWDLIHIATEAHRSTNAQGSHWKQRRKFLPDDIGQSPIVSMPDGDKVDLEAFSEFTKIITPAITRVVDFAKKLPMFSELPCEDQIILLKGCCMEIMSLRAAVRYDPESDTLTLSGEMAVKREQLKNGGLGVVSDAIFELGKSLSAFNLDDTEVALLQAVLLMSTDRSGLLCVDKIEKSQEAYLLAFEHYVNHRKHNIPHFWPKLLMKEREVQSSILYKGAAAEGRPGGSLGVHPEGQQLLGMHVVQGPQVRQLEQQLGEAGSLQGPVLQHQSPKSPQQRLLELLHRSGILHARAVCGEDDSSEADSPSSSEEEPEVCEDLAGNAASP

Turning to `CCC(C)c1cc(C(C)(C)C)cc(-n2nc3ccccc3n2)c1O` (stereo unspecified), the compound was classed as inactive in assay [1] and in assay [2].

On to `CN(C)CCC#N`, for which the outcome in assay [3] and in assay [4] was inactive.

On to `CC(=O)/C=C/c1ccccc1`, for which the outcome in assay [4], in [5], in assay [6], in assay [7], in [8] and in assay [9] was inactive. The outcome in assay [10] and in assay [11] was inactive.

For the compound `Cc1cc(C)c(C2=C(OC(=O)CC(C)(C)C)C3(CCCC3)OC2=O)c(C)c1`, the compound was classed as inactive in assay [3], in assay [1], in assay [12], in [13], in assay [14] and in assay [15]. Also, the compound was classed as inactive in assay [16], in [17], in assay [18] and in assay [19].

In the case of `c1ccc2c(c1)CCCC2`, the result in assay [3], in assay [20], in [1], in [12], in [13] and in assay [14] was inactive. Further, the result in [16], in assay [17], in assay [18] and in assay [19] was inactive.

For the compound `O=CNC(N1CCN(C(NC=O)C(Cl)(Cl)Cl)CC1)C(Cl)(Cl)Cl` (stereo unspecified), the outcome in assay [3], in assay [4], in assay [2], in [13], in [14] and in assay [16] was inactive. Moreover, the compound was classed as inactive in [17], in assay [18] and in assay [19].

In the case of `CSc1nc(N=[N+]=[N-])nc(NC(C)C)n1`, the compound was called inactive in assay [3] and in assay [4].

With `Nc1ccc(Cl)c(Cl)c1`, the compound was classed as inactive in assay [4], in assay [12], in assay [13], in assay [14], in [15] and in assay [16]. The outcome in [17] and in assay [18] was inactive. Besides, the half-maximal activity concentration (AC50) in assay [19] was 1.14 µM (active).

On to `CC(=O)C=Cc1ccccc1`, for which the compound was classed as inactive in [20], in assay [4], in assay [12], in assay [13], in assay [15] and in [16]. In addition, in [17], the result was inactive. The AC50 in [14] was 1.12 µM (active).

Regarding `N#CCNCC#N`, the outcome in assay [3] and in [20] was inactive.

As for `Cl/C=C\CCl`, the result in assay [20] was inactive.

In the case of `CCC(Br)(CC)C(=O)NC(N)=O`, in assay [1], the compound was classed as inactive.

As for `COC(C)(C)CCC[C@H](C)C/C=C/C(C)=C/C(=O)OC(C)C`, the AC50 in assay [5] is 20 µM (active); in assay [6] it was 33.5 µM (active); in assay [7], 29.4 µM (active); in assay [8], 7.52 µM (active); in [9], 36.9 µM (active); in assay [11], 39.2 µM (active). Moreover, the outcome in [10] was inactive.
